Screen size: about 290,000 compounds; about 1,800 (0.62%) were called active. Rule as the data show it: active = inhibition above about 50%; inactive = the rest. What follows is part of a selection rich in actives, with near analogues and random picks from the rest.

This assay in a line: NOD2 signaling inhibitors, cell-based, luminescence, uHTS, HEK293 (AID 1566). To be noted: HEK293 NOD2/NF-kB luciferase reporter, at 4 µM, hits give high values. In general terms: Reporter assays use an easily measured gene product as a stand-in for the process of interest.
One may read the inhibition as the relative decrease from the control value, in per cent. As to `Cc1ccc(SCCN2CCN(CC(C)C)CCC2=O)cc1`, the inhibition was -18.4% (inactive). On to `Cc1ccc(C)c(-n2c(-c3ccc4c(c3)OCO4)n[nH]c2=S)c1`, for which the inhibition was 13.9% (inactive). With `Cn1c(C(=O)N2CCN(c3ccc(F)cc3)CC2)cc2ccccc21` the figure was 1.5% (inactive). Consider `c1ccc(-c2noc(-c3ccncc3)n2)nc1`, for which the inhibition is -43.2% (inactive). As for `O=C(c1cccc(S(=O)(=O)N2CCCC2)c1)c1cccc(S(=O)(=O)N2CCCC2)c1`, the inhibition was 32.8% (inactive). Take `O=C(Nc1ccc(Cl)cc1C(F)(F)F)c1ccccc1Cl`: the inhibition was 3.5% (inactive). Consider `COc1ccccc1C(C)NCC(=O)Nc1c(F)cccc1F` (stereo unspecified), for which the inhibition is 5.5% (inactive). Turning to `Cc1nnc(SCC(=O)Nc2ccc([N+](=O)[O-])cc2)n1CC1CCCO1` (stereo unspecified), the inhibition was 2.5% (inactive). On to `Cc1noc(C)c1COC(=O)COc1cccc2c1OC(C)(C)C2`, for which the inhibition was 6.1% (inactive). As for `COc1ccccc1N/N=C/c1c(CO)cnc(C)c1O`, the figure is -3.8% (inactive); as for `O=C(Nc1ccc(Cl)cc1)c1ccc2ncsc2c1`, -66.3% (inactive). `COc1ccc(/C=C2\CC/C(=C\c3ccc(OC)cc3OC)C2=O)c(OC)c1`: the inhibition is -4.6% (inactive). With `CC(C)N=c1scc(-c2cccs2)n1/N=C/c1ccc(O)c(O)c1O` the figure was -1.3% (inactive); with `CCOC(=O)c1c(C)n(C)c2ccc(OCC(O)CN3CCN(C)CC3)cc12` (stereo unspecified), -0.5% (inactive). Consider `CN1C(=O)C2(C(C#N)=C(N)N(c3ccc(Cl)cc3)C3=C2C(=O)CC(C)(C)C3)c2ccccc21` (stereo unspecified), for which the inhibition was 5.6% (inactive). With `Cc1ccc(NC(=O)C(C)Sc2n[nH]c(CNc3ccccc3)n2)cc1` (stereo unspecified) the figure was 3.6% (inactive); with `CCOC(=O)c1ccc(N2C(=O)C(CC(N)=O)N(NC(=O)c3cccc(F)c3)C2=S)cc1` (stereo unspecified), 4.2% (inactive). `C=CCn1c(-c2cc3cccc(OC)c3o2)n[nH]c1=S`: the inhibition is -1.5% (inactive).

As to `Nc1ccc2c(c1)OC1(CCCCC1)O2`, the inhibition was 13.4% (inactive).

Turning to `Cc1ccccc1C(=O)Oc1cc(N)n(S(=O)(=O)c2ccccc2)n1`, the inhibition is 5.8% (inactive). With `CC(=O)Nc1cccc(S(=O)(=O)N2CCCCCC2)c1` the figure was 2.3% (inactive). As for `Cn1c(=O)cc(NCCc2ccccc2)[nH]c1=O`, the figure is -8.7% (inactive); as for `Cn1c(NC2CCCCC2)cc(=O)n(C)c1=O`, 15.2% (inactive).

As for `COc1ccc2cnn(CCOc3ccccc3)c(=O)c2c1OC`, the inhibition was -68.5% (inactive). With `COc1ccccc1OCc1nnc(SCC(=O)N2CCCCC2)o1` the figure was -9.8% (inactive).

As for `Cc1cccc(-n2c(C)cc(C=C3C(=O)c4ccccc4C3=O)c2C)c1`, the inhibition is 57.4% (active). As to `COC(=O)C(Cc1ccc(O)cc1)NC(=O)C(C)NC(=O)c1ccc(C(C)(C)C)cc1` (stereo unspecified), the inhibition was -9.1% (inactive).

Consider `CC(=O)/C(=C/c1ccc(N(C)C)cc1)C(=O)c1ccccc1`, for which the inhibition was -7.8% (inactive). Take `CC(C)(C)OC(=O)C(C)(C)O/N=C(\C(=O)O)c1csc(N)n1`: the inhibition was 12.5% (inactive). Regarding `CC(NCCS(=O)(=O)c1ccc(Cl)cc1)c1cccc(Cl)c1` (stereo unspecified), the inhibition is 54.1% (active).

In the case of `Cc1onc(-c2ccccc2)c1C(=O)N1CCOC12CCN(c1cccc(F)n1)CC2`, the inhibition is 14.4% (inactive). In the case of `O=C(c1ccc(S(=O)(=O)Cc2ccccc2F)c([N+](=O)[O-])c1)N1CCCCCC1`, the inhibition is 22.6% (inactive).

As for `COc1cccc(/C=N/Nc2ccc(C(=O)O)cc2)c1O`, the inhibition is 82.8% (active). With `CCOC(=O)C1CCCN(S(=O)(=O)c2ccc(OC)c3ccccc23)C1` (stereo unspecified) the figure was 8.9% (inactive); with `C[C@@H]1C(=O)O[C@H]2[C@H]1CC[C@@]1(C)C(=O)C=C[C@@](C)(O)[C@H]21`, 1.1% (inactive). Take `O=C(/C=C\Nc1ccc2c(c1)OCO2)c1ccccn1`: the inhibition was 33.4% (inactive). With `Cc1ccc(NC(=O)c2ccc3ccccc3n2)cc1S(=O)(=O)N(C)C` the figure was -57.9% (inactive); with `CCCNC(=O)Cn1cnc2sc(C(=O)N3CCN(CCC)CC3)c(C)c2c1=O`, 24.6% (inactive); with `CN1CCN(C(=O)/C=C/c2c(F)cccc2Cl)CC1`, 9.9% (inactive). With `CCc1nc2ccccc2c(C(=O)OCC(=O)Nc2ccc(S(=O)(=O)N3CCOCC3)cc2)c1C` the figure was -9% (inactive); with `Cc1cccc(OCC(=O)Nc2nc3ccc([N+](=O)[O-])cc3s2)c1`, 35% (inactive). Consider `CCN(CC)c1ccc(/C=N/NC(=O)CNC(=O)C2COc3ccccc3O2)c(O)c1` (stereo unspecified), for which the inhibition is 69.1% (active). As for `Cc1ccc(NC(=O)Nc2ccc(Cl)cc2)c(Br)c1`, the figure is -38.7% (inactive); as for `CCOc1ccc(-c2nc3n(c(=O)c2C#N)CCS3)cc1`, -0.8% (inactive); as for `COC(=O)Cc1cc(=O)[nH]c(Nc2nc3ccccc3o2)n1`, -8.6% (inactive). Consider `Cc1c(C#N)sc2nc(-c3ccccc3)nc(N3CCCC3)c12`, for which the inhibition is -1.5% (inactive). With `CCOc1ncccc1C(=O)N1CCN(C(c2ccccc2)c2ccccc2)CC1` the figure was 43.5% (inactive); with `CN1C(=O)C2(C(C#N)=C(N)N(c3cc(Cl)cc(Cl)c3)C3=C2C(=O)CC(C)(C)C3)c2ccccc21` (stereo unspecified), 48.4% (inactive); with `Cc1c(/C=N/NC(=O)c2ccc(O)cc2)c2ccccn2c1C(=O)c1ccc(F)cc1`, 7% (inactive).

`Cc1nn(-c2nc3ccccc3[nH]2)c(N)c1-c1ccccc1`: the inhibition is -163% (inactive). As for `O=C(O)COc1ccccc1/C=N/NC(=O)CSc1nc2ccccc2s1`, the figure is -0.7% (inactive); as for `Cc1no[n+]([O-])c1COc1ccc(/C=N/n2nnnc2N)cc1`, -31% (inactive); as for `Cc1ccc2oc(/N=C(\N)NC(=O)C3CC3)nc2c1`, 5.6% (inactive). As for `CN1/C(=C\C=C(/C#N)C(=O)Nc2ccc(Cl)cc2)C(C)(C)c2ccccc21`, the figure is 50.6% (active); as for `COc1ccc(NC(C)=O)cc1NC(=O)c1ccc2ccccc2c1`, -14.6% (inactive).

Regarding `Cc1cccc(-n2ncc3c(N(C)C4CCCCC4)ncnc32)c1`, the inhibition was 72.3% (active). As for `C/C(CC(=O)NCc1ccc(Cl)cc1)=N\NC(=O)c1ccccc1F`, the figure is 4.7% (inactive). As for `O=C(CCCN1C(=O)c2ccccc2C1=O)NCCC1=CCCCC1`, the figure is 5.4% (inactive); as for `N#Cc1c(-c2ccc(Cl)cc2)cc(-c2ccccc2)nc1SCC(=O)O`, 26% (inactive); as for `O=C(O)c1ccc(NCc2ccc3c(c2)OCO3)cc1`, 6.2% (inactive). With `Cc1ccc(CSC2=NCCN2C(=O)c2ccc(S(=O)(=O)N(C)C)cc2)cc1` the figure was -5% (inactive).

The values above are taken from PubChem BioAssay AID1566 (Sanford-Burnham Center for Chemical Genomics, 2009).
